Reference: ChEMBL document CHEMBL1157539, “Thousands of chemical starting points for antimalarial lead identification” (Nature, 2010)

What follows are compounds tested on Plasmodium falciparum (assay: GSK_TCMDC: Inhibition of Plasmodium falciparum Dd2 in whole red blood cells, using parasite LDH activity as an index of growth. Test compounds present at 2uM).
Assay type: functional

Row | Structure (SMILES) | Inhibition
1 | O=C(N[C@@H](Cc1ccccc1)CN1CCC(Oc2ccc(F)cc2)CC1)c1ccc(OCCCN2CCCCC2)cc1.O=C(O)C(F)(F)F | 92%
2 | COc1cc(OC)c2c(C)cc(NCCCN3CCOCC3)nc2c1 | 3%
3 | CN(C)CCCN(C)C(=O)c1cc2cc(-c3ccccc3)ccc2n1S(=O)(=O)c1ccccc1.Cl | 66%
4 | O=C(NCCc1cccc(F)c1)c1cc(Br)cc(N2CCN(c3ccncc3)CC2)c1.O=C(O)C(F)(F)F | 86%
5 | Cc1cccc2nc(-c3ccc(-c4cccc(NC(=O)C(C)CN(C)C)c4)cc3)[nH]c12 (stereo not drawn) | 61%
6 | COc1ccc(CCNC(C)Cc2ccc(C(=O)Nc3ccc(CC(C)NCCc4cccc(Cl)c4)cc3)cc2)cc1 (stereo not drawn) | 89%
7 | CCCC(C)Nc1nc(C)cc(N[C@@H](CC(C)C)C(=O)Nc2ccc(OC)cc2)n1.O=C(O)C(F)(F)F (stereo partly drawn) | 68%
8 | CCCCc1cc(N2CCC(NC(C)=O)C2)nc(Nc2ccc(C)cc2)n1 (stereo not drawn) | 1%
9 | CC1(C)N=C(N)N=C(N)N1OCCCCON1C(N)=NC(N)=NC1(C)C | 95%
10 | CN(C)c1nc(NCc2ccccc2)nc(N/N=C/c2cc([N+](=O)[O-])ccc2O)n1 | 90%
11 | CCC(N)(C#Cc1ccc(-c2c(C)[nH]c(C)c(Br)c2=O)cc1)CC | 96%
12 | O=C(Nc1cc(F)cc(F)c1)N1CCOC(CCN2CCC3(CCc4ccccc43)CC2)(c2ccc(Cl)c(Cl)c2)C1 (stereo not drawn) | 86%
13 | Fc1ccc(-c2nc(NCc3cccc(C(F)(F)F)c3)nn2-c2cccc(C(F)(F)F)c2)cc1C(F)(F)F | 58%
